The results in this text go back to PubChem BioAssay.

The test system of experiment [1] is PRMT1 (protein arginine N-methyltransferase 1). The experiment in a line: small molecules binding arginine methyltransferase PRMT1 – biochemical, small-molecule microarray, 635 nm fluorescence, primary screen (AID 1088).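 Note: binding of Prmt1 protein to compounds spotted on small-molecule microarray slides.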 As to conditions: higher = more signal.
Experiment [2] in a line: growth effects on S. cerevisiae YJM789 – YJM789 clinical isolate, OD600, 24 h, basal, primary screen (AID 1089).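 Note: growth of clinical yeast isolate S. cerevisiae YJM 789 seeded 1000 cells per well; test concentration not given here.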 To be noted: higher = more signal, called active from +8 up or from −8 down.
Experiment [3] is described as follows: S. pombe growth modifiers, basal conditions – strain 972, OD600, 24 h, no modulator, primary screen (AID 1090).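 Note: basal condition with compound alone and no growth modifier present; test concentration not given here.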 To be noted: S. pombe 972 growth, higher = more signal, called active from +8 up or from −8 down.
Experiment [4] in a line: budding yeast growth modifiers under rapamycin – strain BY4716, OD600, 96 h, primary screen (AID 1091). Note: test concentration not given here. As to conditions: S. cerevisiae BY4716 + rapamycin, higher = more signal, called active from +8 up or from −8 down.
The target in experiment [5] is Torsin-1A-interacting protein 2 (Homo sapiens) (UniProt Q8NFQ8). The experiment in a line: small molecules binding lysate-expressed LULL1 – cell lysate, human LULL1 lysate, 635/667 nm fluorescence, primary screen (AID 1092).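 Note: probe is lysate of COS7 cells overexpressing human LULL1; score merges per-feature 667 nm fluorescence with signal-to-noise.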 As to conditions: small-molecule microarray, hLULL1 lysate binding, 635 nm fluorescence; higher = more signal.
Torsin-1A-interacting protein 2 (Homo sapiens), sequence (Q8NFQ8 whole entry, looked up): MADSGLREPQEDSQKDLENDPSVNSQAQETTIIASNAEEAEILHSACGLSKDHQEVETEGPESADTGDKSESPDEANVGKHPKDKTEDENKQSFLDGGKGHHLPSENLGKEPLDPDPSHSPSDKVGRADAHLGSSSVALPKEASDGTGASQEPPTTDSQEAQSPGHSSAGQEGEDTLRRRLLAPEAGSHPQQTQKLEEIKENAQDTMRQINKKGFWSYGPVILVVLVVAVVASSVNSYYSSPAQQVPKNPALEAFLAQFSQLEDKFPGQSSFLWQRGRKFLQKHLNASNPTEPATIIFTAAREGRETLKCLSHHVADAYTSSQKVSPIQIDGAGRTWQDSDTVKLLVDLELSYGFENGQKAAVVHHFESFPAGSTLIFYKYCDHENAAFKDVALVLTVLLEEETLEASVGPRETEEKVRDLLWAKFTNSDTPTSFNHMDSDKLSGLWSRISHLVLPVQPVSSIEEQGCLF
Experiment [6] can be described thus: optical density change of DRC41 E. coli – strain DRC41, OD650, 24 h, E. coli filamentation project, primary screen (AID 1093).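 Note: MC1000 strain lacking acrAB efflux and sulA so SOS filamentation is blocked; test concentration not given here.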 To be noted: E. coli DRC41 growth, higher = more signal, called active from +8 up or from −8 down.
A short description of experiment [7]: probe aLefty2 binding to arrayed compounds – biochemical, biotinylated probe, 635/667 nm fluorescence, primary screen (AID 1094).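 Note: score merges spot fluorescence near 667 nm with spot signal-to-noise ratio.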 As to conditions: small-molecule microarray, higher = more signal.
Experiment [8] deals with Noggin (protein binding on small-molecule microarray). As to the kind of experiment: small molecules binding Noggin protein – biochemical, 635/667 nm fluorescence, primary screen (AID 1095).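 Note: score merges 667 nm feature fluorescence with signal to noise over triplicate slides.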 As to conditions: 635 nm fluorescence, higher = more signal.
The target of experiment [9] is Neurogenic locus notch homolog protein 3 (Homo sapiens) (UniProt Q9UM47). As to the kind of experiment: small molecules binding NOTCH3 protein – biochemical, 635/667 nm fluorescence, primary screen (AID 1096). To be noted: small-molecule microarray, 635 nm fluorescence, higher = more signal.
Neurogenic locus notch homolog protein 3 (Homo sapiens), sequence (Q9UM47 whole entry, looked up): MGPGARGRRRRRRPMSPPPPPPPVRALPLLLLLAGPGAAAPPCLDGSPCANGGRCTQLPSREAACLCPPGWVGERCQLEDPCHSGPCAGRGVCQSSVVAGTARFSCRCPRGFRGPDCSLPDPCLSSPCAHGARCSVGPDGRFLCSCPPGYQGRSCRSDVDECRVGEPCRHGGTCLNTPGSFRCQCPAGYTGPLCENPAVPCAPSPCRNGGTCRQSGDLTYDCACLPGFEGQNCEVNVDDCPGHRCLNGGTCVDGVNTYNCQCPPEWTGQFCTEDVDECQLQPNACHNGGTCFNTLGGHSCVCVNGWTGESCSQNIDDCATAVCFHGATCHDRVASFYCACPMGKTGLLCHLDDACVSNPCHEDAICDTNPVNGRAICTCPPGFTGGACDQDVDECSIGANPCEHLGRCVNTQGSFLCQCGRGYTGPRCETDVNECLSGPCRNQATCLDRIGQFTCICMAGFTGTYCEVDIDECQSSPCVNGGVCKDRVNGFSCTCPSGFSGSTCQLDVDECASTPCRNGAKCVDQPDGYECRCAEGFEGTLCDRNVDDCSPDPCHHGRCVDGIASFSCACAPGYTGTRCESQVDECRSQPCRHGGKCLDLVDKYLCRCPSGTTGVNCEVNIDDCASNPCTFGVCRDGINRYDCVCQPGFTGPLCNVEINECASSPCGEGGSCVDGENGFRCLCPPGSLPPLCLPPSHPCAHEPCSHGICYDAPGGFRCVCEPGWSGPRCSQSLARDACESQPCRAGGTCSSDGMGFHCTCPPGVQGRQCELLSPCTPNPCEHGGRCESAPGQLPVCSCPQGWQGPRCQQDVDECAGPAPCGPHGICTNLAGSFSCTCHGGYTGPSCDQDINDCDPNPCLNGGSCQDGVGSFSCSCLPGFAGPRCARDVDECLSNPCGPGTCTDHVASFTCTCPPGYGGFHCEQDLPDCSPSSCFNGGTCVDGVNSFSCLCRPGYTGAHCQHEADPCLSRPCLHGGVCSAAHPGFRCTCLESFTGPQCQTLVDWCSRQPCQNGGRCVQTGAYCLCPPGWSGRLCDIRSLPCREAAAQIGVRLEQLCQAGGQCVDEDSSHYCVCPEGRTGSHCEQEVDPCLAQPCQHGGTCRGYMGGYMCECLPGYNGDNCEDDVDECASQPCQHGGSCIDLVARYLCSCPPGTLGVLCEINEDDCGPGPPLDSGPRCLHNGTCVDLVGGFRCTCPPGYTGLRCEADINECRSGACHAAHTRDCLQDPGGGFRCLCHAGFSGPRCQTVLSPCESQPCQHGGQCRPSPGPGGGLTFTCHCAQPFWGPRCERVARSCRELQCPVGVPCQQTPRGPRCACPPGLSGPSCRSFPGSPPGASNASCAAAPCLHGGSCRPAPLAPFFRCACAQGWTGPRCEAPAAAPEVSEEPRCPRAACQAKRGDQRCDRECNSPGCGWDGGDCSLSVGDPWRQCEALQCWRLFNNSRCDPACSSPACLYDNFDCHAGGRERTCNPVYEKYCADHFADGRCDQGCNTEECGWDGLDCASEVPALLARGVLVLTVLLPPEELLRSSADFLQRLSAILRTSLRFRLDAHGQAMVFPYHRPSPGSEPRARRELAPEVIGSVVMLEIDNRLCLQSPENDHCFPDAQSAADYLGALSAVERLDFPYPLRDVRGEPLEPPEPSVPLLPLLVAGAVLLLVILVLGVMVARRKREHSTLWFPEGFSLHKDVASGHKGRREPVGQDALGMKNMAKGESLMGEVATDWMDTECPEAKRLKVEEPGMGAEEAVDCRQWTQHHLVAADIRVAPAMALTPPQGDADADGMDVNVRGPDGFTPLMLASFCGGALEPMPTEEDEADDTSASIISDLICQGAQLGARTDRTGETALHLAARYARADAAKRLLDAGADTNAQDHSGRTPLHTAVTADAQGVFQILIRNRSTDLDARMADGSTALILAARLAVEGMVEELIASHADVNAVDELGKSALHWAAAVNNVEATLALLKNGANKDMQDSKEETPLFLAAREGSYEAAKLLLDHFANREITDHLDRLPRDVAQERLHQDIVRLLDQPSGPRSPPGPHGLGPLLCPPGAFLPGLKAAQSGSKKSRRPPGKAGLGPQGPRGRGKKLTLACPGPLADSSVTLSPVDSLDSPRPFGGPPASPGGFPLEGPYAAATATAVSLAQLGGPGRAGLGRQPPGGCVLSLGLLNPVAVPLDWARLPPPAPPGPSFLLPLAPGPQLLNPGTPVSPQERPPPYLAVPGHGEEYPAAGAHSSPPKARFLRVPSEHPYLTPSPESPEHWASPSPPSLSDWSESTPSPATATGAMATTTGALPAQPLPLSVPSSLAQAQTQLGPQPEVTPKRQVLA
Experiment [10] is described as follows: probe aEGFR binding to arrayed compounds – biochemical, biotinylated probe, 635/667 nm fluorescence, primary screen (AID 1097).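 Note: probe is a biotinylated anti-EGFR antibody binding compounds printed on slides; score combines fluorescence near 667 nm and signal to noise of each spot.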 As to conditions: small-molecule microarray, higher = more signal.
Experiment [11] has as its system Plasmodium falciparum Sir2 (PF13_0152, Sir2A). The experiment in a line: Plasmodium falciparum Sir2A binding compounds – biochemical, small-molecule microarray, 635 nm fluorescence, primary screen (AID 1098).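 Note: score merges spot fluorescence intensity with its signal-to-noise ratio.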 As to conditions: fluorescence 635 nm, higher = more signal.
A short description of experiment [12]: probe aDKK1 binding to arrayed compounds – biochemical, biotinylated probe, 635/667 nm fluorescence, primary screen (AID 1099).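 Note: score merges 667nm spot fluorescence with signal to noise across triplicate slides; reference of the scale not given here.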 To be noted: small-molecule microarray, higher = more signal.
Experiment [13] can be described thus: probe aCHRDL2 binding to arrayed compounds – biochemical, biotinylated probe, 635/667 nm fluorescence, primary screen (AID 1100). As to conditions: small-molecule microarray, higher = more signal.
Experiment [14] in a line: change in splice reporter luminescence, either direction, cell-based, HEK293, spliceosome inhibition project, primary screen (AID 1101).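 Note: HEK293 cells carrying a splicing-competent luciferase reporter gene; test concentration not given here.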 To be noted: HEK293 splicing luciferase reporter, 24 h, higher = more signal, called active from +8 up or from −8 down. (In general: In a reporter assay the amount or activity of a reporter protein is the signal.)
In experiment [15] the target is Fibroblast growth factor 10 (Homo sapiens) (UniProt O15520). The experiment in a line: compounds binding fibroblast growth factor 10 – biochemical, small-molecule microarray, 635 nm fluorescence, primary screen (AID 1102). As to conditions: FGF10 binding, fluorescence 635 nm, higher = more signal.
Fibroblast growth factor 10 (Homo sapiens), sequence (O15520 whole entry, looked up): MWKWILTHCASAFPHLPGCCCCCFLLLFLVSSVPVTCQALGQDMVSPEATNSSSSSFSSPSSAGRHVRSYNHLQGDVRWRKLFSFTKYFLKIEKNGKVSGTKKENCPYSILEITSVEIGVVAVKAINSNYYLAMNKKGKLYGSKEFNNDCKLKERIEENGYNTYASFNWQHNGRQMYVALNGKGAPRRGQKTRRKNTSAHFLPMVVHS
Experiment [16] has as its system glycogen synthase kinase-3 (GSK3A per assay name; protocol says GSK3B). The experiment in a line: compounds binding glycogen synthase kinase-3 – biochemical, small-molecule microarray, 635 nm fluorescence, GSK3A, primary screen (AID 1103). Note: the record names both GSK3A and GSK3B. To be noted: fluorescence 635 nm, higher = more signal.
In experiment [17] the target is Epidermal growth factor receptor (Homo sapiens) (UniProt P00533). As to the kind of experiment: compounds binding epidermal growth factor receptor – biochemical, small-molecule microarray, 635 nm fluorescence, primary screen (AID 1104).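 Note: score merges 667 nm emission intensity with spot signal to noise over triplicate slides.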 To be noted: EGFR binding, higher = more signal.
Epidermal growth factor receptor (Homo sapiens), sequence (P00533 whole entry, looked up): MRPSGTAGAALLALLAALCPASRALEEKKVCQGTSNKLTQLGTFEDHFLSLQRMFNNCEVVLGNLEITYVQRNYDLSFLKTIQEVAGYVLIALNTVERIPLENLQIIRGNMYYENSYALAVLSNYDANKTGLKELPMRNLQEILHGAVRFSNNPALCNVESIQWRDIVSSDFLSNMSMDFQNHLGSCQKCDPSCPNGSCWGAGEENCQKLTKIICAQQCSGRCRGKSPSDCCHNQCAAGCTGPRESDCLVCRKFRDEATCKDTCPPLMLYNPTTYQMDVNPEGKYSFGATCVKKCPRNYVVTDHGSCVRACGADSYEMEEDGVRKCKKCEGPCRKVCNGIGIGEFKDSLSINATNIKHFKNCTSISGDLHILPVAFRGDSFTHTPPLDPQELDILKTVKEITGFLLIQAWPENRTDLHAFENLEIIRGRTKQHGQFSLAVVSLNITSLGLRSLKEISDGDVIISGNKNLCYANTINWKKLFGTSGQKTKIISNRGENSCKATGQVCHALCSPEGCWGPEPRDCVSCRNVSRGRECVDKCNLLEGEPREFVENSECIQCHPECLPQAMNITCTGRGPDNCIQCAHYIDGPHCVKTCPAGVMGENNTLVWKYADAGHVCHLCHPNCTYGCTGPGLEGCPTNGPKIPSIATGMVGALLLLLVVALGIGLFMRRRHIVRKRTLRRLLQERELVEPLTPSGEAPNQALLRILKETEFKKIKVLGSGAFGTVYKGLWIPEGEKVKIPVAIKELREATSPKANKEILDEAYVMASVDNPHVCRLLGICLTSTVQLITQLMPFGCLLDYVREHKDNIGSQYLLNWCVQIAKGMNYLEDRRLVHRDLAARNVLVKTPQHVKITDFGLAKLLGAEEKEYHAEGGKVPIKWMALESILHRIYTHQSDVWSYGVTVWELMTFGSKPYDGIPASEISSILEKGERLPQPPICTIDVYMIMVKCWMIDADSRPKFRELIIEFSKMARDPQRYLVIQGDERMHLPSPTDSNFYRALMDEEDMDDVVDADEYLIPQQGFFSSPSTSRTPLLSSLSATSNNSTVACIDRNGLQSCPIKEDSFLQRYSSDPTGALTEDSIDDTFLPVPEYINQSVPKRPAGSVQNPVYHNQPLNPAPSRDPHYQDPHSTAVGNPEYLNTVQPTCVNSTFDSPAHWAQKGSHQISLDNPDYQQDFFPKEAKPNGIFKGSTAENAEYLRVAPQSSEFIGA
Experiment [18] has as its target Follistatin-related protein 3 (Homo sapiens) (UniProt O95633). As to the kind of experiment: compounds binding follistatin-related protein 3 – biochemical, small-molecule microarray, 635 nm fluorescence, primary screen (AID 1105).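 Note: score merges emission near 667 nm and signal to noise per printed spot across three slides.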 As to conditions: FSTL3 binding, higher = more signal.
Experiment [19] has as its target Dickkopf-related protein 1 (Homo sapiens) (UniProt O94907). As to the kind of experiment: small molecules binding DKK1 protein – biochemical, small-molecule microarray, 635 nm fluorescence scan, primary screen (AID 1106).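 Note: score merges emission near 667 nm with signal to noise over three replicate slides.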 As to conditions: higher = more signal.
Experiment [20] concerns Inhibin beta A chain (activin A). As to the kind of experiment: small molecules binding activin A – biochemical, small-molecule microarray, 635 nm fluorescence scan, primary screen (AID 1107).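 Note: mouse activin A protein probed at 4.33 µg/mL on printed slides; score merges bound-protein fluorescence near 667 nm with spot signal-to-noise.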 To be noted: INHBA, higher = more signal.

The source made the active and inactive calls.

Follistatin-related protein 3 (Homo sapiens), sequence (O95633 whole entry, looked up): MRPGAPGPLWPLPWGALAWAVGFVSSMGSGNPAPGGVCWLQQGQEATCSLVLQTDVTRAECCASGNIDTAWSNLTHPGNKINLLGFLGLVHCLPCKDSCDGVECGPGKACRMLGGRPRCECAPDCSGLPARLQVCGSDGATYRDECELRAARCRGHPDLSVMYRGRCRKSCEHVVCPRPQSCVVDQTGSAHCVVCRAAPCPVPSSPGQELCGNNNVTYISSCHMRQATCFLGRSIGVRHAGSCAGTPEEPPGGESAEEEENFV
Dickkopf-related protein 1 (Homo sapiens), sequence (O94907 whole entry, looked up): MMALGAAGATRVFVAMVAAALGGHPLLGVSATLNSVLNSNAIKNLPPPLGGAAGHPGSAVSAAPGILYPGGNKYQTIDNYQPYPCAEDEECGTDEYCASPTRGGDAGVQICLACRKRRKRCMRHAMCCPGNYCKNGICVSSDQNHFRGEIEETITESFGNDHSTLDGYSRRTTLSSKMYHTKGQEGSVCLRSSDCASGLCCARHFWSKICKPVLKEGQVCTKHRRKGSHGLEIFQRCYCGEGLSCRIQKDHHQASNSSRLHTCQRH

Take `CC(C)=CCCC(C)=CCON=C1C[C@@H](O)[C@@H](O)[C@@H]2[C@@H]3C(=O)N(C(C)(C)C)C(=O)[C@@H]3CC[C@@H]12`: the composite z-score in experiment [1] is -0.305; in experiment [5], 0.197; in [7] it was -0.0615; in experiment [8] it was 0.386; in [9], 0.605; in [10], -0.0594. Moreover, the composite z-score in experiment [11] is 0.263; in experiment [12] it was 0.0156; in [13], -0.046; in experiment [15] it was 0.313; in experiment [16], 0.426; in experiment [17], 0.619. Besides, the composite z-score in experiment [18] was 0.51; in experiment [19], 0.18; in experiment [20] it was 0.231. Besides, the z-score in [2] was 0.286 (inactive); in experiment [3], 0.451 (inactive); in experiment [4], 0.361 (inactive); in experiment [6], -0.636 (inactive); in [14] it was -0.0767 (inactive).
As to `C[C@@H](c1ccccc1)N1C(=O)[C@H]2[C@H]3[C@H](O)[C@H](O)CC(=NO[C@@H]4O[C@H](CO)[C@@H](O)[C@H](O)[C@H]4O)[C@@H]3CC[C@H]2C1=O`, the composite z-score in experiment [1] was 0.0967; in experiment [5], 0.652; in [7], -0.126; in experiment [8], 0.111; in experiment [9], 0.372; in experiment [10], 0.0271. Further, the composite z-score was 0.256 in experiment [11]; -0.193 in experiment [12]; -0.62 in experiment [13]; 0.305 in experiment [15]; 0.495 in experiment [16]; 0.586 in experiment [17]. Moreover, the composite z-score in experiment [18] turned out to be 0.579; in [19], 0.393; in experiment [20] it was 0.0868. Moreover, the z-score in experiment [2] was 0.114 (inactive); in experiment [3] it was 0.149 (inactive); in experiment [4], -0.967 (inactive); in [6], 0.345 (inactive); in [14], 0.119 (inactive).
`C[C@H]1CC[C@H]2C(=O)O[C@H](COc3ccc(C(C)(C)C)cc3)CN2[C@@H]1c1ccc(Br)cc1`: the composite z-score in experiment [1] is 0.27; in experiment [5] it was 0.55; in experiment [7] it was 0.0056; in experiment [8], -0.0084; in [9], -0.164; in [10] it was -0.143. For the same compound, the composite z-score in experiment [11] is 0.926; in [12], -0.143; in [13], -0.0663; in [15], 0.0311; in experiment [16] it was 0.102; in experiment [17] it was -0.0022. Besides, the composite z-score in experiment [18] was -0.156; in experiment [19], -0.189; in experiment [20] it was 0.0563. In addition, the z-score in experiment [2] was -0.364 (inactive); in experiment [3], -0.725 (inactive); in experiment [4], 0.474 (inactive); in experiment [6] it was -0.535 (inactive); in experiment [14] it was 0.134 (inactive).
As for `O=C1CCCC=C1C(CCc1ccccc1)OC(=O)c1ccc(Br)cc1` (stereo not given), the composite z-score in [1] is -0.429; in experiment [5], -0.699; in [7], -0.159; in experiment [8] it was 0.354; in [9] it was -0.445; in [10] it was -0.12. Further, the composite z-score is -0.258 in experiment [11]; -0.0892 in experiment [12]; -0.442 in [13]; 0.146 in experiment [15]; -0.61 in experiment [16]; 0.362 in [17]. The composite z-score in experiment [18] is 0.283; in [19], 0.422; in experiment [20] it was 0.608. Further, the z-score in experiment [2] was -0.596 (inactive); in experiment [3], -2.94 (inactive); in experiment [4], -2.46 (inactive); in [6] it was 0.037 (inactive); in experiment [14] it was -0.173 (inactive).
Turning to `CCOC(=O)NN=C1C[C@@H](O)[C@@H](O)[C@@H]2[C@@H]3C(=O)N(Cc4ccc5c(c4)OCO5)C(=O)[C@@H]3CC[C@H]12`, the composite z-score in [1] is 0.667; in [5] it was 2.31; in experiment [7], -0.289; in experiment [8] it was 0.303; in experiment [9], -0.578; in [10] it was -0.0978. Moreover, the composite z-score in [11] was 0.263; in [12], -0.238; in experiment [13], -0.233; in [15], 0.0798; in experiment [16], -0.566; in [17], -0.0894. Besides, the values for the composite z-score in experiment [18], in experiment [19] and in experiment [20] were -0.199, -0.108 and 0.0787, respectively. Besides, the z-score was -0.126 (inactive) in [2]; 0.119 (inactive) in experiment [3]; -0.6 (inactive) in experiment [4]; 0.203 (inactive) in experiment [6]; 0.346 (inactive) in experiment [14].
